Data published in publication PMC5540273 (PLoS ONE, 2017).

How the values were obtained:
Settings in all cases: concentration: 1 μM, replicates: in singlicate; n = 1
CAMK4 = system: CAMK4
CAMKK1 = system: CAMKK1
CAMKK2 = system: CAMKK2
CASK = system: CASK
CDC2L1 = system: T1, CDC2L1
T1 construct: gene CDK11B

CDC2L2 = system: CDC2L2
CDC2L5 = system: T2, CDC2L5
T2 construct: gene CDK13

CDK11 = system: T3, CDK11
T3 construct: gene CDK19

CDK2 = system: CDK2
CDK3 = system: CDK3
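Note: KINOMEscan kinase panel screen.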

| Compound | %Inh (CAMK4) [%] | %Inh (CAMKK1) [%] | %Inh (CAMKK2) [%] | %Inh (CASK) [%] | %Inh (CDC2L1) [%] | %Inh (CDC2L2) [%] | %Inh (CDC2L5) [%] | %Inh (CDK11) [%] | %Inh (CDK2) [%] | %Inh (CDK3) [%] |
| --- | --- | --- | --- | --- | --- | --- | --- | --- | --- | --- |
| FC(F)(F)c1ccccc1-c1cc(-c2c[nH]nc2-c2ccccn2)ccn1 [GW679396] | 0 | 5 | 21 | 17 | 0 | 0 | 0 | 0 | 0 | 0 |
| COC(=O)C(NC(=O)NC1CCN(c2ccnc(Nc3ccc(F)cc3)n2)C1)c1ccccc1 (centres unmarked) [GSK1379712] | 0 | 25 | 23 | 2 | 0 | 17 | 0 | 54 | 81 | 19 |
| Cc1ccc(NC(=O)Nc2ccc(Cl)cc2)cc1-c1ccc(C(=O)Nc2ccncc2)cc1 [GSK1398472] | 0 | 0 | 0 | 21 | 0 | 13 | 0 | 8 | 0 | 8 |
| COC(=O)C(Cc1ccccc1)NC(=O)NC1CCN(c2ccnc(Nc3ccc(F)cc3)n2)C1 (centres unmarked) [GSK1379714] | 9 | 19 | 9 | 4 | 0 | 18 | 0 | 48 | 0 | 6 |
| COc1ccc(Nc2nccc(N3CCC(NC(=O)C(C)c4ccc(Cl)cc4)CC3)n2)cc1 (centres unmarked) [GSK1379812] | 0 | 0 | 31 | 3 | 0 | 10 | 0 | 63 | 0 | 0 |
